In the supplement of paper PMC4709259:
Structures can show the parent of a compound that is named as a salt. ± gives the standard deviation.

Key:
Jurkat [1] = experiment: mean cell size (FSC-A) relative to DMSO control (fraction of control); higher = larger cells; conditions: 48 h
Procedure, shortened: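 Jurkat cells seeded at 600 cells/µl were incubated 1 h, then exposed for 48h to the Enzo Screen-Well FDA Approved Drug Library v2.0 at 25µM in 0.9% (v/v) final DMSO. Drugs that cut counts below 20% of controls were diluted 10-fold and retested, down to 25nM. Cell count and mean cell size (forward scatter area) were read on an Accuri C6 flow cytometer, relative to solvent-only controls. Plates held 6-12 controls; values are means of 3 biological replicates.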

Jurkat [2] = experiment: cell count relative to DMSO control (fraction of control); higher = more cells (less growth inhibition); conditions: 48 h

| SMILES | mean cell size (Jurkat [1]) | cell count (Jurkat [2]) |
| --- | --- | --- |
| Clc1ccc(COC(Cn2ccnc2)c2ccc(Cl)cc2Cl)c(Cl)c1 (stereo not given) [Miconazole] (concentration: 25 µM) | 0.976 ± 0.04 | 0.586 ± 0.11 |
| NS(=O)(=O)c1cc2c(cc1Cl)N=CNS2(=O)=O [Chlorothiazide] (concentration: 25 µM) | 0.926 ± 0.011 | 1.16 ± 0.082 |
| CC(S)C(=O)NCC(=O)O (stereo not given) [Tiopronin] (concentration: 25 µM) | 0.956 ± 0.016 | 0.864 ± 0.17 |
| CCN(CC)CCNC(=O)c1c(C)[nH]c(/C=C2\C(=O)Nc3ccc(F)cc32)c1C [Sunitinib Malate] (concentration: 250 nM) | 0.906 ± 0.031 | 0.861 ± 0.089 |
| CC1(C)C[C@@H]1C(=O)N/C(=C\CCCCSC[C@H](N)C(=O)O)C(=O)O [Cilastatin·Na] (concentration: 25 µM) | 0.942 ± 0.011 | 1.03 ± 0.092 |
| NC(N)=Nc1nc(CSCC/C(N)=N/S(N)(=O)=O)cs1 [Famotidine] (concentration: 25 µM) | 0.979 ± 0.035 | 1.19 ± 0.12 |
| OCCOCCN1CCN(C2=Nc3ccccc3Sc3ccccc32)CC1 [Quetiapine Fumarate] (concentration: 25 µM) | 0.929 ± 0.035 | 0.534 ± 0.17 |
| CCCCc1nc(Cl)c(CO)n1Cc1ccc(-c2ccccc2-c2nnn[nH]2)cc1 [Losartan Potassium] (concentration: 25 µM) | 0.922 ± 0.041 | 0.418 ± 0.1 |
| CN(C)CCOC(c1ccc(Cl)cc1)c1ccccn1 (stereo not given) [Carbinoxamine Maleate] (concentration: 25 µM) | 0.968 ± 0.054 | 0.735 ± 0.064 |
| CC(=O)NO [Acetohydroxamic Acid] (concentration: 25 µM) | 1.02 ± 0.059 | 0.755 ± 0.016 |
